NCF1 inh – inhibitors of human p47phox binding; hit rate 0.53% among 220,000; inhibition, % at 24.7 µM; p47phox/p22phox peptide binding, fluorescence polarization, 2 h; P14598; AID 1274;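 active = inhibition above about 30%, limit read from the data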;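 also: 0% = p47phox with labelled peptide and 100% = labelled peptide alone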
14-3-3 Bad PPI – disrupts binding of bovine 14-3-3 zeta to phospho-Bad peptide. TR-FRET 14-3-3zeta/Dy647-pBad peptide displacement, 1 h. inhibition, % at 21.7 µM. P63103. hit rate 0.71% among 220,000. AID 781;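 active = inhibition above about 70%, limit read from the data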;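 also: 0% = full 14-3-3 plus peptide FRET controls and 100% = background without 14-3-3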
Target sequence (P63103 whole entry, looked up): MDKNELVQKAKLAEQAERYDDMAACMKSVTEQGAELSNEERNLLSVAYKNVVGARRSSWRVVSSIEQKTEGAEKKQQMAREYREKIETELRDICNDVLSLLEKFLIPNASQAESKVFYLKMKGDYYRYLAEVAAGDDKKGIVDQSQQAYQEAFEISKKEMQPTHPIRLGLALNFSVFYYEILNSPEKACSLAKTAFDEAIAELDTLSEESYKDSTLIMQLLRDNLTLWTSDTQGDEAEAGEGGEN
dFosB act-1 – enhances mouse delta FosB homodimer DNA binding; P13346; purified delta FosB, TAMRA-CDK5 oligo fluorescence polarization; percent of positive-control signal above neutral wells; activation, % at 25 µM; hit rate 0.99% among 340,000; AID 493131;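 active = mean activation above about 17%, with every replicate also reaching it, limit read from the data, passing the limit was not always enough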
HMGR II inh – E. faecalis class II HMG-CoA reductase inhibition; hit rate 0.41% among 190,000; AID 1066; purified E. faecalis HMGR, NADPH absorbance 340 nm kinetic; inhibition, % at 10 µM;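 active = inhibition above a set limit, the median over all tested compounds plus 3 SD, cut at about 9.5% in these data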;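 also: enzyme runs in reverse so mevalonate oxidation gives rising NADPH absorbance; 0% = complete reaction with DMSO and 100% = background rate lacking mevalonate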
dFosB act-2 – delta FosB (mouse) homodimer activation. purified delta FosB, TAMRA-CDK5 oligo fluorescence polarization; normalised: neutral wells 0, positive control 100. 2,400 tested, under 10 active. activation, % at 24.9 µM. shares compounds with dFosB act-1. AID 588690;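 active = highest replicate activation at or above 34% and every replicate reaching that threshold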;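 also: higher polarization means more probe DNA bound by delta FosB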
* hit, by the source's call; . = no result given. This is a sample that favours compounds with a hit; in the whole collection about 1.9% have one here.

SMILES	NCF1 inh	14-3-3 Bad PPI	dFosB act-1	HMGR II inh	dFosB act-2
CN(C)CCCNc1ncnc2sc(-c3ccccc3)cc12	-10	14	27*	.	1
CC(=O)Nc1ccc(/C=N/NC(=O)CNC(=O)c2ccccc2)cc1	2	1	21*	0	2
COc1cccc(/C=C(\C#N)C(=O)NC2CCS(=O)(=O)C2)c1 (stereo not drawn)	1	8	-1	-4	.
Cc1ccc(NC(=O)CSc2nc3c([nH]c4ccccc43)c(=O)n2C)cc1	7	2	8	-3	.
COc1ccc(/C=C/C(=O)NC(=S)NNC(=O)c2ccco2)cc1OC	-7	-12	7	.	.
O=C(c1cccs1)N1CCc2c([nH]c3ccccc23)C1c1ccccn1 (stereo not drawn)	-2	5	-10	-5	.
Cc1cc(C)cc(OCC(=O)Nc2ccc(CN3CCCCC3)cc2)c1	-3	-2	-6	-2	.
COc1ccccc1CNC(=O)COC(=O)c1cc2ccccc2o1	.	.	31*	.	3
Cn1c(SCC(=O)Nc2ccc(F)cc2)nc2c([nH]c3ccccc32)c1=O	-15	4	21*	-3	-1
Cc1n[nH]c(C)c1CCc1nc2c3ccccc3nc(SCC(=O)Nc3ccccc3F)n2n1	19	57	57*	-3	6
COc1ccc(N(CC(=O)N2CCc3ccccc32)S(=O)(=O)c2c(C)n[nH]c2C)cc1	0	3	36*	-1	2
CCc1nc(N)nc(N)c1-c1ccc(NCCN)c([N+](=O)[O-])c1	.	.	6	.	.
O=C(Nc1cc(Br)ccc1O)c1cc(-c2ccc3c(c2)OCO3)on1	.	.	77*	.	1
CC(C)C[C@H](NC(=O)[C@@H]1Cc2ccccc2CN1)C(=O)Nc1ccc(C(C)C)cc1	.	.	23*	.	-2
COc1ccc(C(=O)COC(=O)Cn2c(C)csc2=O)c(OC)c1	.	.	-2	.	.
O=C(Nc1ccccc1C(=O)NC(Cc1ccccc1)C(=O)O)c1ccccc1 (stereo not drawn)	5	-8	4	-5	.
Cc1ccc(NC(=O)CSc2nc(NS(=O)(=O)c3ccccc3)cc(=O)[nH]2)cc1	-14	67	7	0	.
CC(=O)Nc1nc(-c2cc([N+](=O)[O-])cs2)cs1	-5	-11	29*	-5	-2
COc1ccc(N(CC(=O)Nc2ccc(F)c(Cl)c2)S(=O)(=O)c2c(C)noc2C)cc1	-13	6	28*	2	2
Cc1cc(-c2nnc3n2N=C(c2ccc(-c4ccccc4)cc2)CS3)n[nH]1	-25	-6	-37	-5	.
O=C(Nc1cccnc1)c1cc(-c2cccc(Cl)c2)on1	.	.	57*	.	2
CN1/C(=C/C=C(C#N)C#N)C(C)(C)c2ccccc21	-337	-19	-9	-5	.
O=C(CSc1nc2c([nH]c3ccccc32)c(=O)n1-c1ccccc1)N1CCOCC1	17	13	-3	-4	.
Cc1ccc(/C=C/C(=O)NCC2COc3ccccc3O2)o1 (stereo not drawn)	-5	-4	-1	-2	.
O=C(CCc1nc2ccccc2c(=O)[nH]1)NCCN1C(=O)S/C(=C\c2ccc(OC(F)F)cc2)C1=O	.	.	47*	.	-8
SMILES	NCF1 inh	14-3-3 Bad PPI	dFosB act-1	HMGR II inh	dFosB act-2
CC(C)c1cc(C(=O)Nc2cc(Br)ccc2O)no1	-26	-7	-4	-6	.
CCN(CC)CCN(C(=O)c1ccc2c(c1)CCCC2)c1nc2ccc(C)cc2s1	.	.	11	.	.
Cc1ccc(NC(=O)c2onc(C)c2Cl)cc1	-10	7	4	1	.
CCCN(CC(=O)Nc1ccc(F)c(F)c1F)C(=O)CCc1nc2ccccc2c(=O)[nH]1	.	.	40*	.	0
COc1cccc(CNC(=O)CCCn2c(=S)[nH]c3cc4c(cc3c2=O)OCO4)c1	.	.	32*	.	3
CC(C)NC(=O)C1CCCN(c2nnc(-n3cccc3)s2)C1 (stereo not drawn)	5	2	-4	-2	.
COC(=O)c1sc2cc(=O)n(-c3cccc(C(F)(F)F)c3)nc2c1O	-1	-3	-3	6	.

Assay outcomes (PubChem)
